A short description of assay [1]: inhibitors of TNFa-induced NFkB p65 translocation, primary screen, imaging, HUVEC, MLSMR starter and 10KST1 sets (AID 438;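 active means inhibition above 20% together with a positive visual image hit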;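 further: compound added about 3h40 before a 20 min TNFalpha stimulation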;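 on inhibition: signal is the nuclear over cytoplasmic p65 intensity ratio per well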). Conditions: HUVEC TNFa-induced p65 nuclear translocation; cell count: measured here: nuclei count (cytotoxicity indicator), at 2.08 µM; inhibition: at 2 µM, stronger effect = higher value, 0% TNFa-plus-vehicle, 100% no-TNFa wells.
Assay [2] in a line: inhibitors of mutant huntingtin aggregation, primary screen, imaging, exon1htt(103Q)mCFP cells, high-content imaging (AID 483;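 active means visual image review flags a hit and inhibition of aggregation exceeds 20%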;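 further: compound exposure lasted 3 days before fixation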;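 on nuclei count: percent of the per-plate median nuclei count of sample wells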). The settings on record: exon1htt(103Q)mCFP cell line, aggregate imaging, at 2 µM; inhibition of aggregation: stronger effect = higher value; nuclei count: measured here: cell count, toxicity.
Assay [3] can be described thus: inhibitors of E-selectin induction by TNFa, primary screen, imaging, HUVEC, immunofluorescence, MLSMR starter and 10KST1 sets (AID 487;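 active means visually confirmed hit in the image check and inhibition above 20%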;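 on inhibition: signal is fraction of cell area covered by stained E-selectin grains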;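 on nuclei count: 100% = median nuclei count of all wells on the same plate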). The settings on record: HUVEC TNFalpha-induced E-selectin immunofluorescence imaging, at 2 µM; inhibition: stronger effect = higher value; nuclei count: measured here: cell number, toxicity.
In assay [4] the target is Voltage-gated potassium channel subunit beta-2 (Rattus norvegicus) (UniProt P62483). In words: KvBeta enzyme negative modulators, primary screen, biochemical, NADPH fluorescence (AID 622;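 active means fluorescence slope higher than the sample average by over 3 SD, cut at about -0.22 in these data, passing the limit was not always enough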;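 further: slope of raw intensity against log time taken from 70 to 1610 s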). The settings on record: recombinant KvBeta, 4-cyanobenzaldehyde reduction, at 10 µM, stronger effect = higher value.
The target is the same in assay [5]. In words: KvBeta positive modulators, primary screen, biochemical, NADPH fluorescence (AID 623;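 active means NADPH fluorescence slope more negative than the mean of all samples by about 3 SD, 99.7% confidence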;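 further: fluorescence intensity change per second fitted from 20 to 320 s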). The settings on record: Recombinant KvBeta, NADPH fluorescence decrease slope, 10 min; at 10 µM; stronger effect = lower value.
The target in assay [6] is Muscarinic acetylcholine receptor M4 (Homo sapiens) (UniProt P08173). In words: compounds altering M4/GIRK thallium flux, either direction, primary screen, M4 allosteric agonist project, cell-based, HEK293 M4/GIRK, BTC-AM (AID 625;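 active means fluorescence slope after compound addition differing from the mean of all tested samples at 99.7% confidence, mostly higher but some lower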;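 further: thallium influx through GIRK channels coupled to M4 in HEK293 cells with BTC-AM dye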). Conditions: at 10 µM, actives lie on both sides.
Assay [7] can be described thus: inhibitors of Sendai virus-induced IRF3 signaling, primary screen, TLR/RLR signaling modifier project, cell-based, Sendai virus stimulus, luciferase, 10K MLSCN set (AID 602276).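 Further: firefly luciferase from ISG56 promoter only with Renilla not read in this screen; 0% = Sendai virus plus DMSO and 100% = medium plus DMSO without virus.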 The settings on record: HEK293 RL24 IRF3 luciferase reporter, at 10 µM, stronger effect = higher value. Background: In a reporter assay the amount or activity of a reporter protein is the signal.
The nature of assay [8]: inhibitors of poly I:C-induced TLR3 signaling, primary screen, cell-based, poly I:C stimulus, luciferase, 10K MLSCN set (AID 602277;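 active means inhibition of the reporter signal at or above 50%; inactive means inhibition below 50%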). The settings on record: HEK293-TLR3 RL24 IRF3 luciferase reporter, at 10 µM, stronger effect = higher value.
The target in assay [9] is Alpha-2C adrenergic receptor (Homo sapiens) (UniProt P18825). In words: modulators of alpha2C/GIRK thallium flux, primary screen, cell-based, HEK293 alpha2C/GIRK1/2 (AID 624;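 active means fluorescence slope after compound addition differing from the mean of all screened samples at 99.7% confidence, in either direction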;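 further: slope of fluorescence ratio to pre-addition baseline per second over 15 to 24 s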). Conditions: thallium flux BTC fluorescence, at 10 µM, actives lie on both sides.
The nature of assay [10]: inhibitors of larval lipid processing in zebrafish, primary screen, whole organism, PED6 fluorescence, gall bladder and intestine (AID 686;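 active means a full or partial loss of lipid-probe fluorescence in the fish gall bladder, intestine or both, judged by eye; inactive means no fluorescence loss, or compound toxic to the fish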;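 further: larvae 5 to 7 days old with five fish per well; signal comes from phospholipase A2 cleavage of quenched PED6 carried via bile; overnight exposure to compound and PED6 before scoring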). Conditions: Zebrafish larvae PED6 lipid processing, fluorescence scoring; screened at 20 µM (by protocol).

Active and inactive are the calls of the source.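 How the source made its calls, unless noted: active means inhibition at or above 50% at 10 µM; inactive means inhibition below 50%.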

Voltage-gated potassium channel subunit beta-2 (Rattus norvegicus), sequence (P62483 whole entry, looked up): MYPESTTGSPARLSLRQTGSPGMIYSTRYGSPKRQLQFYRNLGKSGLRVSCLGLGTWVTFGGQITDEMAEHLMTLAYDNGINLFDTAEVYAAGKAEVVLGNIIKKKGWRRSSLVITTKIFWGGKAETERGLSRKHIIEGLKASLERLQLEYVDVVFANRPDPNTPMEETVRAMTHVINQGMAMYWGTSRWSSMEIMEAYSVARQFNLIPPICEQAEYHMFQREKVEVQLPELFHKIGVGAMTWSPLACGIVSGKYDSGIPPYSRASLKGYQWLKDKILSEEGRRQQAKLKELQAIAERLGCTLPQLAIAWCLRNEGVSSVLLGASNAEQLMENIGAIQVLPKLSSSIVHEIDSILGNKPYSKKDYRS
Muscarinic acetylcholine receptor M4 (Homo sapiens), sequence (P08173 whole entry, looked up): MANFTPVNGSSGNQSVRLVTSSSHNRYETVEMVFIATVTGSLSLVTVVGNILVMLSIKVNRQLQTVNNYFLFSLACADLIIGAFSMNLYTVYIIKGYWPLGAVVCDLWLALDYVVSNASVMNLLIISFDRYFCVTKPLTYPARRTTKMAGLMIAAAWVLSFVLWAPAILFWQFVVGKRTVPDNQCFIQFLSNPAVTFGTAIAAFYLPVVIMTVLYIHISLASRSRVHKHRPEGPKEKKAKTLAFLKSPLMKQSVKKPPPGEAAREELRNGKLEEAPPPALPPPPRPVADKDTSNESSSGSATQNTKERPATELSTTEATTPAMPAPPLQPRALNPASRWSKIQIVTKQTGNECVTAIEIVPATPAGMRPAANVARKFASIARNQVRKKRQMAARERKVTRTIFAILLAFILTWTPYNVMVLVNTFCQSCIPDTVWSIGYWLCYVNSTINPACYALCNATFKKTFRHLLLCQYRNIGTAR
Alpha-2C adrenergic receptor (Homo sapiens), sequence (P18825 whole entry, looked up): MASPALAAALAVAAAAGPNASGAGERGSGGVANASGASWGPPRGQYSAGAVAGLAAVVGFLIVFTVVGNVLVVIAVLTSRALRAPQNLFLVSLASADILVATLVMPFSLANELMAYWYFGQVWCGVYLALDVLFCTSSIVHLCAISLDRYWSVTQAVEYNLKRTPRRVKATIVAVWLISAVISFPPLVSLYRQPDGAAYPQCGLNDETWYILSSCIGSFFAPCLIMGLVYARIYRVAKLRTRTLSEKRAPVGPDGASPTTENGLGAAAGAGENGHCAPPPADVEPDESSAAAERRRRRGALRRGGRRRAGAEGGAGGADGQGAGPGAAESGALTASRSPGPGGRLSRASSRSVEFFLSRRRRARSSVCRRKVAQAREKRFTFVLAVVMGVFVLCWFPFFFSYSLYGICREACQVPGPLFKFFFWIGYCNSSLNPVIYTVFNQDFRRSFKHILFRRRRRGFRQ

Consider `O=C(CCn1c(=O)sc2ccccc21)NC1=NCCS1`, for which the cell count in assay [1] was 620. For the same molecule, the inhibition in assay [1] was -25.8% (inactive); in assay [3], -118% (inactive); in assay [7], -9.67% (inactive); in assay [8], -5.87% (inactive). In assay [2], the inhibition of aggregation is 8.6% (inactive). The nuclei count in assay [2] worked out at 102%; in assay [3], 121%. Besides, the fluorescence slope was -0.464 (inactive) in assay [4] and 0.00544 (inactive) in assay [6]. Further, the NADPH fluorescence slope in assay [5] was 8e-05 (inactive).
For `COc1ccc(CN(C)CC(=O)c2c(N)n(Cc3ccccc3)c(=O)n(C)c2=O)c(OC)c1`, the cell count in [1] came to 459. Moreover, the inhibition was -21.4% (inactive) in assay [1], 2.2% (inactive) in [3], 17.1% (inactive) in [7] and 24.3% (inactive) in assay [8]. In addition, the inhibition of aggregation in assay [2] was -15.1% (inactive). Moreover, the nuclei count in assay [2] was found to be 103%; in assay [3], 98.3%. Besides, the results for the fluorescence slope in assay [4] and in assay [6] were -0.579 (inactive) and 0.00645 (inactive), respectively. The NADPH fluorescence slope in assay [5] is -1.3e-05 (inactive).
For the molecule `COC(=O)Cn1cnc2c(nnn2-c2ccc(C)cc2)c1=O`, the cell count in [1] was 257. In addition, the inhibition is 8.9% (inactive) in assay [1], -78.1% (inactive) in assay [3], -7.22% (inactive) in assay [7] and 1.35% (inactive) in assay [8]. The inhibition of aggregation in assay [2] was -6.9% (inactive). Also, the nuclei count in assay [2] came out at 100%; in assay [3], 106%. In addition, the fluorescence slope was -0.287 (inactive) in assay [4] and 0.00635 (inactive) in assay [6]. In addition, the NADPH fluorescence slope in assay [5] is -3.1e-05 (inactive).
In the case of `CC1CCN(C(=O)C2CCN(S(=O)(=O)c3cnc[nH]3)CC2)CC1`, in assay [1], the cell count was found to be 464. In addition, the inhibition in [1] was 2.5% (inactive); in assay [3], -170% (inactive); in assay [7], 15.5% (inactive); in assay [8], 19.2% (inactive). In addition, the inhibition of aggregation in assay [2] was 22% (inactive). Further, the nuclei count in assay [2] is 90.5%; in assay [3], 116%. The fluorescence slope is -0.553 (inactive) in assay [4] and 0.00577 (inactive) in assay [6]. In addition, the NADPH fluorescence slope in [5] was -1.4e-05 (inactive).
As to `Clc1cccc(-c2nn3c(Cn4cnc5ccccc54)nnc3s2)c1`, the cell count in assay [1] was determined as 581. The inhibition is 4.7% (inactive) in assay [1], -92.1% (inactive) in assay [3], 18.7% (inactive) in assay [7] and 21.6% (inactive) in assay [8]. Further, the inhibition of aggregation in [2] is -6.1% (inactive). In addition, the nuclei count in [2] came out at 113%; in [3], 130%. In addition, the fluorescence slope in assay [4] was -0.432 (inactive); in assay [6], 0.00396 (inactive). Moreover, the NADPH fluorescence slope in [5] is -0.000274 (inactive).
Take `Cc1ccc(NC(=O)N2CCC(c3nc4c(nnn4Cc4cccc(Cl)c4)c(=O)[nH]3)CC2)cc1`: the cell count in assay [1] was 811. The inhibition in [1] was -4.8% (inactive); in assay [3], -3.8% (inactive); in assay [7], 8.55% (inactive); in assay [8], 21.7% (inactive). Also, in assay [2], the inhibition of aggregation is -2.1% (inactive). Besides, the nuclei count was found to be 55.6% in [2] and 124% in assay [3]. Moreover, the fluorescence slope in [4] was -0.569 (inactive); in assay [6], 0.00576 (inactive). Besides, the NADPH fluorescence slope in [5] was -7.6e-06 (inactive).
As to `Cc1cc(NC(=O)COc2ncnc3sc(C)c(C)c23)no1`, the cell count in assay [1] was found to be 418. Moreover, the results for the inhibition in assay [1], in assay [7] and in assay [8] were 1.3% (inactive), 21% (inactive) and 21.4% (inactive), respectively. Besides, in [2], the inhibition of aggregation is -2.1% (inactive). For the same molecule, the nuclei count in assay [2] came out at 100%; in assay [3] it was 153%. Also, the fluorescence slope in assay [4] was -0.568 (inactive); in [6] it was 0.00692 (inactive). The NADPH fluorescence slope in assay [5] is -2.9e-05 (inactive).
Consider `CC(C)C12CN3CC(C(C)C)(CN(C1)C3c1ccc3c(c1)OCO3)C2=O` (centres undefined), for which, in assay [1], the cell count stood at 412 and the inhibition was 10.8% (inactive). In assay [2], the inhibition of aggregation was -9.1% (inactive) and the nuclei count is 98.4%. In addition, the fluorescence slope in assay [4] is -0.304 (inactive). The NADPH fluorescence slope in [5] was -1e-05 (inactive). Moreover, in assay [9], the slope is 0.00697 (inactive). Also, the outcome in assay [10] was inactive. For the same molecule, the inhibition in assay [7] is 11.3% (inactive). The inhibition in assay [8] was 20.8% (inactive).
On to `Cc1ncoc1C(=O)Nc1ccccc1C(N)=O`, for which, in [1], the cell count is 408. Besides, the inhibition in assay [1] was 3.5% (inactive); in assay [3], -2.5% (inactive); in assay [7], 1.59% (inactive); in [8] it was -3.92% (inactive). For the same molecule, in [2], the inhibition of aggregation is 11.4% (inactive). Besides, the nuclei count in assay [2] stood at 102%; in assay [3], 108%. For the same molecule, the fluorescence slope in [4] is -0.243 (inactive); in assay [6], 0.00516 (inactive). Moreover, the NADPH fluorescence slope in assay [5] is -1.8e-07 (inactive).
For `O=S(=O)(NCCc1ccccn1)c1cccs1`, the cell count in assay [1] was 601. Moreover, the inhibition in [1] is -23% (inactive); in assay [3], -28.9% (inactive); in [7], 19.1% (inactive); in assay [8], 34.4% (inactive). In addition, the inhibition of aggregation in assay [2] is -31.3% (inactive). Moreover, the nuclei count in assay [2] turned out to be 119%; in assay [3], 147%. In addition, the fluorescence slope in assay [4] was -0.417 (inactive); in assay [6] it was 0.00561 (inactive). The NADPH fluorescence slope in assay [5] is -0.000114 (inactive).
For `O=C(Nc1ccc2c(c1)OCO2)C1CCCN1C(=O)Nc1ccccc1F` (centres undefined), the cell count in assay [1] came to 432. The inhibition in assay [1] was 9% (inactive); in assay [7], 16.1% (inactive); in [8], 24.2% (inactive). For the same molecule, in assay [2], the inhibition of aggregation was -11.8% (inactive). In addition, the nuclei count was determined as 98.2% in [2] and 135% in assay [3]. Also, the fluorescence slope was -0.418 (inactive) in [4] and 0.0058 (inactive) in [6]. Besides, the NADPH fluorescence slope in assay [5] was 3.8e-05 (inactive).
With `COc1ccc(C(=O)NCCn2ccc3ccccc32)cc1`, in [1], the cell count was 238. The inhibition is 7.3% (inactive) in [1], -36.9% (inactive) in assay [3], 5.56% (inactive) in assay [7] and -49.2% (inactive) in assay [8]. For the same molecule, the inhibition of aggregation in assay [2] is 25.9% (inactive). In addition, the nuclei count in [2] is 104%; in [3], 95%. Moreover, the values for the fluorescence slope in assay [4] and in assay [6] were -0.386 (inactive) and 0.008 (inactive), respectively. The NADPH fluorescence slope in assay [5] was -5.6e-06 (inactive).
Take `CC(C)(C)c1cc(C(=O)O)nn1-c1ccccc1`: the cell count in assay [1] worked out at 446. In addition, the inhibition was 2.5% (inactive) in [1], 15.1% (inactive) in [7] and 24.6% (inactive) in assay [8]. Also, the inhibition of aggregation in [2] was 2.7% (inactive). The nuclei count was found to be 94.2% in assay [2] and 130% in [3]. Besides, the fluorescence slope is -0.482 (inactive) in assay [4] and 0.00539 (inactive) in [6]. The NADPH fluorescence slope in assay [5] was -3.8e-05 (inactive).
As to `COc1cccc(C(=O)Nc2cnc(NC(=O)c3ccco3)cc2C)c1`, the cell count in assay [1] was determined as 463. Besides, the inhibition in [1] is 12.5% (inactive); in assay [7], 5.68% (inactive); in assay [8], -23.5% (inactive). The inhibition of aggregation in assay [2] was -2.9% (inactive). Moreover, the values for the nuclei count in [2] and in [3] were 98.1% and 119%, respectively. Besides, the fluorescence slope in [4] was -0.567 (inactive); in assay [6], 0.00623 (inactive). In addition, the NADPH fluorescence slope in assay [5] is -5.3e-05 (inactive).

In general, inhibition refers to the change of the read-out against control, counted positive when it falls.
